# Screening data deposited in PubChem BioAssay by National Center for Advancing Translational Sciences (NCATS).
# Only some compounds are listed: those with a hit (about 11% of all), similar ones and a draw of the others.
# IL1B secr inh = qHTS for Inhibitors of Inflammasome Signaling: IL-1-beta AlphaLISA Primary Screen; THP-1 LPS/ATP IL-1B secretion, AlphaLISA, 16 h; hits give low values; 360,000 tested, 4.7% active; activity change, % at 57.5 µM; in the data active means activity change below about -50%; inconclusive means mostly about -30% to -49%; further: on the % scale 0 is the no-effect control and ±100 the full control effect
#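 Secreted IL-1B measured by AlphaLISA bead assay after 16 h compound exposure of THP-1 cells; compounds (final up to 57.5 uM) added 1 h before LPS (250 ng/mL) and ATP (1.25 mM) stimulation; lower signal means less secretion.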
# RORgamma inh = qHTS for inhibitors of ROR gamma transcriptional activity; Nuclear receptor ROR-gamma (Mus musculus), P51450; AID 2551, 2010; Potency, µM (doses to about 53.6 µM), for the others: at the top dose activity change, negative = inhibition, usual class: inhibitors; 310,000 tested, 5.4% active; Drosophila S2 Gal4-RORgamma UAS-luciferase reporter, 20 h; further: potency means the concentration at half of the fitted maximal effect; on the % scale 0 is the no-effect control and ±100 the full control effect; nearly all actives have a fitted effect of over 60% in size
# Target sequence (P51450 whole entry, looked up, the tested form may be a part): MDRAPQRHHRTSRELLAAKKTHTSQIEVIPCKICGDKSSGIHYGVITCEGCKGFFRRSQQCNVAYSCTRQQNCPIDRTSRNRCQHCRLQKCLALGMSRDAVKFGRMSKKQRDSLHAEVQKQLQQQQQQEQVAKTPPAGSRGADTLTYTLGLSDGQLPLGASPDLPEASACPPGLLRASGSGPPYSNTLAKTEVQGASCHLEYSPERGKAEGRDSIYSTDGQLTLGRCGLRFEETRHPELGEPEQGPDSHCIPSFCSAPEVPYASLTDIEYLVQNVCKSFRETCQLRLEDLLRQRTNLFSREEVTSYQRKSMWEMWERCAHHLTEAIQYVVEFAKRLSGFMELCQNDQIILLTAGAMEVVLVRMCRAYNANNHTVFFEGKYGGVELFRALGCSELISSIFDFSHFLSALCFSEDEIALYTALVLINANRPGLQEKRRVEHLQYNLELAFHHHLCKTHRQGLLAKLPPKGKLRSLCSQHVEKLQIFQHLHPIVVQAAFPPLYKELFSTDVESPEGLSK
#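 ROR gamma transcriptional activity was tracked as Gal4-UAS luciferase output in stably transfected Drosophila Schneider cells, with compound added 1 hr before 700 uM copper sulfate induction and a 20 hr ambient-temperature incubation.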
# VP16 counter = VP16 counterscreen qHTS for inhibitors of ROR gamma transcriptional activity. 310,000 tested, 3.5% active. Potency, µM (top dose mostly 53.6 µM), for the others: at the top dose activity, negative = inhibition, hits mostly inhibitors. AID 2546, 2010. Drosophila S2 Gal4-VP16 UAS-luciferase, luminescence, 20 h;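 further: Gal4-VP16 expression switched on by copper sulfate through the metallothionein promoter; potency means the concentration at half of the fitted maximal effect; on the % scale 0 is the no-effect control and ±100 the full control effect; nearly all actives have a fitted effect of over 50% in size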
# SW480 rerep = A quantitative high throughput screen for small molecules that induce DNA re-replication in SW480 colon adenocarcinoma cells. SW480 DNA re-replication, Hoechst DNA content imaging, 48 h. Potency, µM (titrated, usually from 46.1 µM), inactives show at the top dose re-replication activation, hits mostly activators. 340,000 tested, 1.8% active. AID 624297, 2012; further: potency means the concentration at half of the fitted maximal effect; % of control where 0% means no effect; nearly all actives have a fitted effect of over 55% in size
#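 Per well, 250 cells were exposed to pinned compound for 48 hr. Nuclear DNA was visualised with Hoechst (40 min, 37 C) and total object intensity recorded by fluorescence scanning.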
# MCF10A rereplic = A quantitative high throughput screen for small molecules that induce DNA re-replication in MCF 10a normal breast cells | MCF 10A DNA re-replication, Hoechst nuclear intensity, 48 h | Potency, µM (titrated, usually from 46.1 µM), for inactives: top-dose activity, positive = re-replication, most hits filed as activators | 350,000 tested, 2.9% active; further: potency means the concentration at half of the fitted maximal effect; % of control where 0% means no effect; nearly all actives have a fitted effect of over 50% in size
# * hit, by the source's call; ? = inconclusive; . = no result given; [ ] = remark or other dose. Unless noted, the call rests on the fitted dose curve; in most records, active means well fitted curve in the direction sought with a large enough effect; inconclusive means small, poorly fitted or top-dose-only effect, or another doubt; inactive means no such curve, though single readings can be large; an effect the other way counts as inactive or inconclusive.
SMILES,IL1B secr inh,RORgamma inh,VP16 counter,SW480 rerep,MCF10A rereplic
Cc1ccc(-n2nnnc2SCC(=O)NCC2(N3CCCCC3)CCCCC2)c(C)c1,-57.3*,.,.,?,?
Cc1sc2ncnc(Sc3ccccc3C(=O)Nc3ccc(C#N)cc3)c2c1C,-19.2,3.5%,-6.7%,?,5.2%
C[C@@H]1CN([C@@H](C)CO)C(=O)CCCn2nncc2CO[C@H]1CN(C)S(=O)(=O)c1ccc(Oc2ccccc2)nc1,18.3,.,.,.,.
COc1ccc(/C=C2\N=C(SC)NC2=O)cc1,-0.8,12.6µM*,?,-6.3%,6.8%
C/C(=N/OCC(=O)Nc1ccccc1)c1cccs1,-20.8,?,18.2%,-5.4%,-1.2%
CC(C)c1ccc2c(c1)CCC1C(C)(CN)CCCC21C (stereo not given),-98.8*,29.4%,3.0%,3.26µM*,16.4µM*
CCn1cc(CN2CCCC(C(=O)c3ccc(-c4ccccc4)cc3)C2)cn1 (stereo not given),-90.3*,17.9%,-7.0%,?,?
O=S(=O)(c1ccccc1)N1CCC2(CCCN(c3ncccn3)C2)CC1,.,4.0%,7.4%,.,.
CCOc1ccc(C(=O)NC(C(=O)NCCc2ccc(OC(F)F)cc2)C(C)C)cc1 (stereo not given),7.7,-2.3%,1.0%,13.1%,?
CCOC(=O)c1ccccc1NC(=O)Nc1ccc(OC)c(OC)c1,-67.4*,-16.2%[0.365 µM],.,7.1%,0.4%
NC(=O)c1sc2nc3c(cc2c1N)CCCCCC3,-96.9*,10.8%,?,-12.1%,11.9%
O=C(NC1CC1)c1ccc(NC(=O)C2CCCCC2)cc1,-12.4,.,.,-3.4%,5.4%
O=C(c1ccc([N+](=O)[O-])s1)N1CCN(c2cccc(Cl)c2)CC1,-57.7*,-24.1%,-18.9%,?,?
O=C(NC(c1ccc(Cl)cc1)c1ccsc1)C1CCN(Cc2cccc(C(F)(F)F)c2)CC1 (stereo not given),-70.1*,.,.,.,.
COCCNC(=S)N1CCC(Cc2ccccc2)CC1,6.5,-30.1%,-1.6%,-11.1%,11.1%
COc1ccc(N2CC(NC(=O)c3ccc4ccccc4c3)CC2=O)cc1OC (stereo not given),18.1,.,.,-91.4%,-8.8%
O=C(NC(=S)NNC(=O)c1ccccc1F)c1cccnc1,38.2,11.2µM*,?,?,0.0%
Cc1ccc(C(=O)NCCN2CCC(n3c(=O)[nH]c4ccccc43)CC2)cc1F,-24.0,.,.,.,.
COCCC(=O)N1CCCC(C(=O)c2ccc(Oc3ccccc3)cc2)C1 (stereo not given),-1.2,45.0%,-10.2%,-0.9%,6.6%
c1cncc(-c2nc(N3CCCCCC3)c3ccccc3n2)c1,-20.6,11.2µM*,?,-6.8%,6.4%
O=C(N/N=C/C(Br)=C\c1ccccc1)c1ccc2nc[nH]c2c1,-89.9*,14.1µM*,7.94µM*,?,23.1µM*
CC(C)C(=O)N1CCCC1(C)C(=O)Nc1ccc2c(c1)OCO2 (stereo not given),4.1,.,.,.,.
CN1CCN(c2ncncc2-c2cccnc2)CC1,.,-4.4%,4.1%,.,.
Clc1cccc(-c2nc(NCCN3CCOCC3)c3ccccc3n2)c1,-86.0*,-10.7%,2.5%,1.1%,6.3%
CC1=CC(C)(C)n2c(O)c(N=N)c3c(C)c(C)cc1c32,-8.7,-3.8%,-5.7%,?,23.1µM*
SMILES,IL1B secr inh,RORgamma inh,VP16 counter,SW480 rerep,MCF10A rereplic
CC(C)n1nnnc1C1c2ccccc2C(=O)N1Cc1cccnc1 (stereo not given),20.6,.,.,.,.
C/C(=N\NC(=O)c1ccccc1O)c1ccc(NC(=O)Cc2ccccc2)cc1,0.2,?,-9.0%,11.6µM*,-2.2%
C/C(=N/NC(=O)c1ccco1)c1ccc(Br)s1,-29.8,12.6µM*,?,-12.5%,-21.4%
O=C(Nc1ncccc1O)c1cccc(S(=O)(=O)NCc2ccccc2)c1,-2.0,.,.,-8.0%,1.9%
CCOC(=O)C1=CN(CC2CCCO2)C=C(C(=O)OCC)C1c1ccccc1C(F)(F)F (stereo not given),-11.2,8.1%,-4.5%[10 µM],14.6µM*,13µM*
O=C(Cn1cnc2sc(-c3ccccc3)cc2c1=O)NCc1ccccc1,40.8,0.0%,1.2%,16.4µM*,4.61µM*
Cc1cc(C)cc(NC(=O)c2cc(C)n(Cc3cccs3)c2C)c1,-9.0,-37.0%,-25.7%,?,18.4µM*
CN(C)c1ccc(/C=N/N(CCO)C2=NS(=O)(=O)c3ccccc32)cc1,-17.9,-10.3%,-9.8%,-1.1%,0.1%
Cc1ccc(NC(=O)c2nc[nH]c2C(=O)NCCN(CCNC(=O)c2[nH]cnc2C(=O)Nc2ccc(C)cc2)CCNC(=O)c2[nH]cnc2C(=O)Nc2ccc(C)cc2)cc1,?,.,.,-29.7%,-6.6%
C#CCOCCOCCOCCNc1nc(N2CCN(C(=O)CCCCCCCCCCNC(=O)[C@@H](CCSC)n3cc(CCO)nn3)CC2)nc(N2CCN(C(=O)CCCCCCCCCCNC(=O)[C@H](CO)n3cc(CCCCCN)nn3)CC2)n1,-82.2*,.,.,-0.7%,-5.6%
Cc1sc(NC(=O)c2ccco2)c(CN2CCN(Cc3ccccc3)CC2)c1C,-79.8*,15.9%,-8.2%,?,23.1µM*
COc1cc(OC)c(OC)cc1/C=C1\Oc2cc(OCC(=O)N3Cc4ccccc4C[C@H]3C(=O)O)ccc2C1=O,-1.7,-3.6%,-2.0%,-4.8%,6.9%
Cc1cc(C)cc(Nc2nc3ccccc3c(=O)[nH]2)c1,-4.8,-41.3%,-0.8%,?,?
CC(C(=O)N(C)C1CCS(=O)(=O)C1)N1C(=O)/C(=C/c2cccs2)SC1=S (stereo not given),14.3,-26.2%,-5.1%,-3.8%,?
Cc1ccccc1-n1c2nc(=O)n(C)c(=O)c-2cc2ccccc21,.,-2.9%,4.4%,18.4µM*,20.6µM*
COc1ccc(/C=N/NC(=O)c2cc(-c3ccccc3)nc3ccccc23)c(C(=O)O)c1OC,0.8,-12.5%,-1.5%,0.2%,1.6%
COc1ccccc1C(CCNS(=O)(=O)c1ccc(C)cc1)c1ccco1 (stereo not given),-4.5,?,-11.2%,-110.3%,13µM*
Cc1cc(=O)oc2cc(OCC3CC(c4ccccc4)=NO3)ccc12 (stereo not given),63.5,22.0%,27.9%,5.17µM*,4.11µM*
C=CCN1C(=O)C(Cc2ccc(Br)cc2)S/C1=N\N=C\c1ccco1 (stereo not given),-1.9,14.1µM*,-18.1%,-6.0%,16.9%
COc1ccc(NC(=O)N2CCC(C(=O)c3ccc(F)cc3)CC2)cc1,-11.6,20.2%,-14.2%,-8.0%,2.1%
Cc1cnn(C(=S)NCC2CCCO2)c1 (stereo not given),-27.8,14.1µM*,?,-0.5%,7.8%
O=C(Cc1cccs1)N/N=C/C=C/c1ccccc1[N+](=O)[O-],.,1.9%,-12.9%,?,-23.5%
c1ccc2c(NCCN3CCOCC3)nc(-c3ccc4c(c3)OCO4)nc2c1,.,18.2%,-17.3%,.,.
COc1ccccc1-c1cnn2c(NCc3ccccc3)cc(C)nc12,-19.8,0.8%,4.7%,?,?
Cc1c(C(=O)N/N=C/c2c(O)ccc3ccccc23)nnn1-c1nonc1N,139.0,4.47µM*,7.08µM*,0.731µM*,-1.1%
